Reference: the supplement of paper PMC10849652
Targets with a hit are over-represented here; the source holds about 8,800 in all. About 0.5% of all pairs of compound and target were hits.

compound: NC1(c2ccc(-c3nc4ccn5c(=O)[nH]nc5c4cc3-c3ccccc3)cc2)CCC1; experiment: log2 fold change, soluble protein after heating vs DMSO (PISA); higher = thermal stabilisation; K562 lysate, 10 uM; active = over 0.2 and 3.5 SD of the protein, either way, in both replicates (recomputed)
Outline: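 K562 pellets were dounce-homogenised in PBS pH 7.4 with 1 mM MgCl2, and the crude extract at 1 mg/mL protein was treated with 10 μM compound for 30 min. Aliquots were heated for 3 min across 48°C-58°C, pooled, and brought to 0.5% NP-40 at 4°C; soluble protein was the supernatant after 21,000xg for 90 min. Soluble protein was quantified by TMTpro 16plex LC-MS/MS with channel sums equalised, and reported as log2 fold change in thermal stability against DMSO controls, with values from duplicates.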

Chain of UniProt P22695 (P22695 whole entry, looked up): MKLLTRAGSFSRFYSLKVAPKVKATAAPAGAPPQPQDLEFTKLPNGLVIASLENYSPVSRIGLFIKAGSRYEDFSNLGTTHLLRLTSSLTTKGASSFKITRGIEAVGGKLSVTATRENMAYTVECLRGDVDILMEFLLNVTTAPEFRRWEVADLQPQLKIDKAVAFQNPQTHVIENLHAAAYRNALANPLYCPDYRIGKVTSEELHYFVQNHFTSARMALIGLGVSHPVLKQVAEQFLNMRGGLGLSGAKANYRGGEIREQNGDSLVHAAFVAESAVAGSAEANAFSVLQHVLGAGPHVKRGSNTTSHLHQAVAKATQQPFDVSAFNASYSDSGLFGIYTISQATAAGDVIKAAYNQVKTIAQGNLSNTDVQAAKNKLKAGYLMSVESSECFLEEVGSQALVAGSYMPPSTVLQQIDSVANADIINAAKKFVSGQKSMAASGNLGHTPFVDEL
Chain of UniProt P15498 (P15498 whole entry, looked up): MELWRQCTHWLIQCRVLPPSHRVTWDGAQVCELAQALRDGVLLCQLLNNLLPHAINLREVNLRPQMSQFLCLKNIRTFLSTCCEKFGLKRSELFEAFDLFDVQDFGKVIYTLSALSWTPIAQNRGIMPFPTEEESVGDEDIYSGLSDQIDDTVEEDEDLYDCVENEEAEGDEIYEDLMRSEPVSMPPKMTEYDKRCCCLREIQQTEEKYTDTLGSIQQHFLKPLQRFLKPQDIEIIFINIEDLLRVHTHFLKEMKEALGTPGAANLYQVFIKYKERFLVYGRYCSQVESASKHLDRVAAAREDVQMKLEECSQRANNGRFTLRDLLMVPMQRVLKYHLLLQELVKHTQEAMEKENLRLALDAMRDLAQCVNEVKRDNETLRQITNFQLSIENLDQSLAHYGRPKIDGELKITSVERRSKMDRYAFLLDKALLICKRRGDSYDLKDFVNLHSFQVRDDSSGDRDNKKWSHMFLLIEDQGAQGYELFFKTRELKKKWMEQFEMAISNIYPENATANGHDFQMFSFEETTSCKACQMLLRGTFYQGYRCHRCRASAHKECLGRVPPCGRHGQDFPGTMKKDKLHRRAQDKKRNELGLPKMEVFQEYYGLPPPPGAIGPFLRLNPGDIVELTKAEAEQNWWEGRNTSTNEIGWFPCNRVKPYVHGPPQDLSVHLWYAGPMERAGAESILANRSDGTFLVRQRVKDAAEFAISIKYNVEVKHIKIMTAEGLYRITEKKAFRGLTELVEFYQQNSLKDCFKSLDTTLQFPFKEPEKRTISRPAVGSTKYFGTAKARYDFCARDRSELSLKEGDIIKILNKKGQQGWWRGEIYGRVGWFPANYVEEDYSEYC
Chain of UniProt A4D1P6 (A4D1P6 whole entry, looked up): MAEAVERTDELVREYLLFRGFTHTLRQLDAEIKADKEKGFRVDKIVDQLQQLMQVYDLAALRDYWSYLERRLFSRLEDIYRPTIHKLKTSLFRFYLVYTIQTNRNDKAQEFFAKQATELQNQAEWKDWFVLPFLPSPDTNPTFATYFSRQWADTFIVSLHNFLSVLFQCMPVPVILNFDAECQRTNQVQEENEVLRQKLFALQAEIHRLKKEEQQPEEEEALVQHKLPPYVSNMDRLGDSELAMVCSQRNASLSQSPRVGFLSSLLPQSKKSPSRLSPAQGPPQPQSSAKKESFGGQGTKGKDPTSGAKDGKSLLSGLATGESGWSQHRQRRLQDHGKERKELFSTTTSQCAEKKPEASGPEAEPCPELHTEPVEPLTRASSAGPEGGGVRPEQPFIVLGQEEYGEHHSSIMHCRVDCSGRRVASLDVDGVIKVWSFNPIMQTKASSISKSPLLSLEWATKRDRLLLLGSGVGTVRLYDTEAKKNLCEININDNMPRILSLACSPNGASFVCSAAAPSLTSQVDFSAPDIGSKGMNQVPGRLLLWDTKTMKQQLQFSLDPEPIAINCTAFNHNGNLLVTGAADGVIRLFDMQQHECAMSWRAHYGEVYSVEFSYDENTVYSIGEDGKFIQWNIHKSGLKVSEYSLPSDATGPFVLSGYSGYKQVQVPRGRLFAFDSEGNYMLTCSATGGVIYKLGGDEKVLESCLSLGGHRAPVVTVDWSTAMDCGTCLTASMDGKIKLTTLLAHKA
Chain of UniProt Q9BZI7 (Q9BZI7 whole entry, looked up): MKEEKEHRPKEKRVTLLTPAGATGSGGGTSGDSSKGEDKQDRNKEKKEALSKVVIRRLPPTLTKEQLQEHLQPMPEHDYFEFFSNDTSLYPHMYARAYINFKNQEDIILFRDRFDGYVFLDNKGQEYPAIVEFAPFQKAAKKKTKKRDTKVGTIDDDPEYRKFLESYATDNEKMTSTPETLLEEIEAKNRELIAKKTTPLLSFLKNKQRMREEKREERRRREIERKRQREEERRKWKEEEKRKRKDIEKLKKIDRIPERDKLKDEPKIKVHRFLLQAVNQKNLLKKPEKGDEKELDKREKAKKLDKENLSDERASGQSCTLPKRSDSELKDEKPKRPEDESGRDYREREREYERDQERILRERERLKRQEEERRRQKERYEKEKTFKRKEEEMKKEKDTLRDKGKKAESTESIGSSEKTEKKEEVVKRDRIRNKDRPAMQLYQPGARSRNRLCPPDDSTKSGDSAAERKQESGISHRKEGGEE
Chain of UniProt Q14191 (Q14191 whole entry, looked up): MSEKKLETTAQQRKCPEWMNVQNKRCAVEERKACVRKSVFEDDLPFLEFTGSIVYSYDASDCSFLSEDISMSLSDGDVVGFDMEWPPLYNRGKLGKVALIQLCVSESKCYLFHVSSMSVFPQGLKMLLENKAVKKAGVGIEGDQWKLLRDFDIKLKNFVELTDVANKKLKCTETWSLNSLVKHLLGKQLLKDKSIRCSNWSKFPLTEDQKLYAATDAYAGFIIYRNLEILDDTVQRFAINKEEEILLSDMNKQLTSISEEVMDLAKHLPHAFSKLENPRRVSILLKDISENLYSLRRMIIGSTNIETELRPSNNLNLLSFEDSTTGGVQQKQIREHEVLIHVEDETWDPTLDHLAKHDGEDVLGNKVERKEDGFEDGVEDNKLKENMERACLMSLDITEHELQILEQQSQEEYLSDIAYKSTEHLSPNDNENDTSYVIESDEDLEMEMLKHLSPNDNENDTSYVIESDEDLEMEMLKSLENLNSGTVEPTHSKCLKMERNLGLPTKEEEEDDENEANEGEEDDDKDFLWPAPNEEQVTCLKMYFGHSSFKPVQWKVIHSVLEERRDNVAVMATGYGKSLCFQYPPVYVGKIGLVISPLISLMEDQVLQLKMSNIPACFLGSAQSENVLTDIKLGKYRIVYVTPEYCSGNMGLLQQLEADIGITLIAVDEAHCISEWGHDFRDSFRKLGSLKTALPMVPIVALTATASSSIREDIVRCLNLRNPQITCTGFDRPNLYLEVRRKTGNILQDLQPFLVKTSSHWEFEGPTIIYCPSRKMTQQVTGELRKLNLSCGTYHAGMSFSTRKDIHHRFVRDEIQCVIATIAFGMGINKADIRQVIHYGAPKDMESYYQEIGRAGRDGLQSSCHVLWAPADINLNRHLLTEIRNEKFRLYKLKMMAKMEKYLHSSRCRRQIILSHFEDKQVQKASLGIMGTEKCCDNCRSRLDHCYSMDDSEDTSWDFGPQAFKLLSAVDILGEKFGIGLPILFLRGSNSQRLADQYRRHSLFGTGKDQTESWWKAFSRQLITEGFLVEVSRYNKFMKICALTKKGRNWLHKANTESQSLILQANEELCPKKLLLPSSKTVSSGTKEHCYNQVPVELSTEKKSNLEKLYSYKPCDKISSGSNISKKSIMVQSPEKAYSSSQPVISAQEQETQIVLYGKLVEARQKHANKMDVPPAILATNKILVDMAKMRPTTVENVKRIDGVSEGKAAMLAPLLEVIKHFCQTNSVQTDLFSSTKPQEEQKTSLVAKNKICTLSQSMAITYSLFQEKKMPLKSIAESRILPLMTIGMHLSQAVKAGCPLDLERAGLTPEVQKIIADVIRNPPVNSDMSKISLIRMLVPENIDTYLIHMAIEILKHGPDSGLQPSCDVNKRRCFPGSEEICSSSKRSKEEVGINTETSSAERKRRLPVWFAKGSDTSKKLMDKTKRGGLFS
Chain of UniProt Q14694 (Q14694 whole entry, looked up): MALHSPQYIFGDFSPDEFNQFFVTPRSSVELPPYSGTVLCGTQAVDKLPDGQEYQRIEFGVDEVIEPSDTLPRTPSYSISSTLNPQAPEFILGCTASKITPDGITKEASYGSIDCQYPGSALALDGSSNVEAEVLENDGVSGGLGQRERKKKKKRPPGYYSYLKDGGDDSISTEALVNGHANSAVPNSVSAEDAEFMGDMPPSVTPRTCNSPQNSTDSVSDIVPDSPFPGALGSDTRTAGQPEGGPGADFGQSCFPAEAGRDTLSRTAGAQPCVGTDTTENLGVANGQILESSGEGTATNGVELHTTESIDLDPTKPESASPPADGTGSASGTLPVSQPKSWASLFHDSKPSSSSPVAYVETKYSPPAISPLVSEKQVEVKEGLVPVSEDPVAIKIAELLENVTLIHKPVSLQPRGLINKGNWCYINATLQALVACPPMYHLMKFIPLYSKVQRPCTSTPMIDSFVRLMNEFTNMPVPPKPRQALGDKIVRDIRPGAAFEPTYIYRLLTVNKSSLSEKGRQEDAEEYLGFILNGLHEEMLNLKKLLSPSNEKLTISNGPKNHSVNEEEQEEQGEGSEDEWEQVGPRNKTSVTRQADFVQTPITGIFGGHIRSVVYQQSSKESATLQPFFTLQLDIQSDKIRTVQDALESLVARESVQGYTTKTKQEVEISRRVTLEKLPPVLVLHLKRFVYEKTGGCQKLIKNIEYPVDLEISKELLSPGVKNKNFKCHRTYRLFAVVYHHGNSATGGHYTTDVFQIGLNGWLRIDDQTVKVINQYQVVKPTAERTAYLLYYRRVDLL

log2 fold change, inactive:
VPS72 (UniProt Q15906) -0.036
ZNF609 (UniProt O15014) 0.003
UQCRC2 (UniProt P22695) 0.011
UPF3B (UniProt Q9BZI7) -0.003
VRK2 (UniProt Q86Y07) -0.006
ZNF598 isoform 3 (UniProt Q86UK7) 0.029
ZMYM1 (UniProt Q5SVZ6) 0.028
VARS (UniProt P26640) -0.028
VAC14 (UniProt Q08AM6) -0.027
VASP (UniProt P50552) 0.013
ZHX1 (UniProt Q9UKY1) -0.011
VPS54 (UniProt Q9P1Q0) -0.121
WDR91 (UniProt A4D1P6) 0.011
ZBTB40 (UniProt Q9NUA8) 0.058
YES1 (UniProt P07947) 0.054
WDR77 (UniProt Q9BQA1) 0.039
ZDHHC18 (UniProt Q9NUE0) 0.067
ZC2HC1A (UniProt Q96GY0) -0.092
VPS35L (UniProt Q7Z3J2) -0.044
VPS11 (UniProt Q9H270) 0.003
VPS13C (UniProt Q709C8) -0.05
ZMYM4 (UniProt Q5VZL5) -0.003
USP10 isoform 2 (UniProt Q14694) -0.012
XAB2 (UniProt Q9HCS7) -0.01
VAV3 isoform 4 (UniProt Q9UKW4) 0.038
WDR3 (UniProt Q9UNX4) 0.009
VAV1 (UniProt P15498) -0.054
WRN (UniProt Q14191) -0.013
WDR41 (UniProt Q9HAD4) -0.017
YLPM1 (UniProt P49750) -0.013
